The source of these data is PMC5892938, “SARNAclust: Semi-automatic detection of RNA protein binding motifs from immunoprecipitation data”.

The full ranking holds about 11,000 sequences; the median of “log2 fold change” is about 0.00022, and the highest 2% start at about 0.34. The list shows a part of the results.

The assay deals with GST-SBP-SLBP (stem-loop binding protein) (Homo sapiens, UniProt Q14493 1-270). Nature of the assay: targeted RNA Bind-n-Seq; RBNS binding buffer: 25 mM Tris pH 7.5, 150 mM KCl, 3 mM MgCl2, 0.1% Tween, 0.5 mg/mL BSA, 1 mM DTT; 27 nM protein, 750 pM RNA pool; temperature not stated; high values mean tight binding. The settings on record: protein: recombinant; tags: N-terminal GST and SBP (pGEX6P1-SBP); structured_RNA. Put shortly: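 The protein, carrying a GST-SBP tag, was produced in Rosetta(DE3) pLysS E. coli, purified on glutathione, and mixed at 27 nM with 750 pM of a designed RNA oligo pool made by T7 transcription in RBNS binding buffer. RNA that bound was reverse transcribed using a barcoded primer of 10 nucleotides, amplified by PCR and sequenced on a MiSeq with 200-cycle paired-end reads. FLASH joined the reads, HISAT2 aligned them, and they were collapsed by barcode before the binding signal was taken as the DEseq binary-logarithm fold change of read counts for each sequence.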
Consider “GGUCACGUCUCAAUCAACUCAACUUCCAGGGAAAACCCUGGCAUUUUCAACAGCUCGCAGUCAAG”, for which the binding signal is 0.305 ± 0.262 log2 fold change. For “GGUCACGUCUCAAUCAACUCAAUCCCCAGGGAAAACCCUGGCAUACUCAACAGCUCGCAGUCAAG”, the binding signal was 0.351 ± 0.232 log2 fold change. Turning to “GGUCACGUCUCAAUCAACUCUUUUUCCAGGGAAACCCCUGGUAUACUCAACAGCUCGCAGUCAAG”, the binding signal came to 0.445 ± 0.233 log2 fold change.

For the sequence “GGUCACGUCUCAAUCAACUCUAUUCCCAGGGAAAACCCUGGCAUUUUCAACAGCUCGCAGUCAAG”, the binding signal was found to be 0.49 ± 0.262 log2 fold change. The value for “GGUCACGUCUCAAUCAACUCUAUUCCCAGGGAAACCCCUGGCAUACUCAACAGCUCGCAGUCAAG” was 0.311 ± 0.273 log2 fold change; that for “GGUCACGUCUCAAUCAACUCUACUCCCAGGGAAAACCCUGGUAAUUUCAACAGCUCGCAGUCAAG” was 0.454 ± 0.318 log2 fold change. “GGUCACGUCUCAAUCAACUCAGUUUCCAGGGAAAACCCUGGCUUUCUCAACAGCUCGCAGUCAAG”: the binding signal stood at 0.31 ± 0.297 log2 fold change. The figure for “GGUCACGUCUCAAUCAACUCUUUUUCCAGGGAAAACCCUGGCAUGUUCAACAGCUCGCAGUCAAG” is 0.34 ± 0.244 log2 fold change; for “GGUCACGUCUCAAUCAACUCUUCUCCCAGGGAAACCCCUGGCAUUCUCAACAGCUCGCAGUCAAG” it is 0.304 ± 0.257 log2 fold change; for “GGUCACGUCUCAAUCAACUCUUUUUCCAGGGAAAACCCUGGCGUAUUCAACAGCUCGCAGUCAAG” it is 0.352 ± 0.225 log2 fold change. The figure for “GGUCACGUCUCAAUCAACUCAUCUCCCAGGGAAAACCCUGGCAUUCUCAACAGCUCGCAGUCAAG” is 0.367 ± 0.304 log2 fold change; for “GGUCACGUCUCAAUCAACUCAAUGGAGGGGGGGAAAACCCCUUUACCCUCAAAAUCAACAGCUCGCAGUCAAG” it is 0.547 ± 0.434 log2 fold change.

With “GGUCACGUCUCAAUCAACUCCUUAGAGGGGGGGAAAACCCCUUUACCCUCAAAAUCAACAGCUCGCAGUCAAG”, the binding signal turned out to be 0.546 ± 0.43 log2 fold change. For “GGUCACGUCUCAAUCAACUCCUUAGAGGGGGGGAAAACCCCUUUACCCUCAACCUCAACAGCUCGCAGUCAAG”, the binding signal worked out at 0.395 ± 0.407 log2 fold change. The value for “GGUCACGUCUCAAUCAACUCCUUAGAGGGGGGGAAAACCCCUUUACCCUCGUUAUCAACAGCUCGCAGUCAAG” was 0.302 ± 0.406 log2 fold change; that for “GGUCACGUCUCAAUCAACUCCUUAGAGGGGGGGAAAACCCCUUUACCCUCAACUUCAACAGCUCGCAGUCAAG” was 0.489 ± 0.43 log2 fold change; that for “GGUCACGUCUCAAUCAACUCAUCAGAGGGGGGGAAAACCCCUUUACCCUCAUCCUCAACAGCUCGCAGUCAAG” was 0.388 ± 0.447 log2 fold change. Take “GGUCACGUCUCAAUCAACUCAUAGGAGGGGGGGAAAACCCCUUUACCCUCAUCAUCAACAGCUCGCAGUCAAG”: the binding signal is 0.315 ± 0.446 log2 fold change. The figure for “GGUCACGUCUCAAUCAACUCAUCAGAGGGGGGGAAAACCCCUUUACCCUCAACUUCAACAGCUCGCAGUCAAG” is 0.39 ± 0.431 log2 fold change; for “GGUCACGUCUCAAUCAACUCCCCAGAGGGGGGGAAAACCCCUUUACCCUCAUCCUCAACAGCUCGCAGUCAAG” it is 0.566 ± 0.415 log2 fold change; for “GGUCACGUCUCAAUCAACUCUUCAGAGGGGGGGAAAACCCCUUUACCCUCACAAUCAACAGCUCGCAGUCAAG” it is 0.311 ± 0.418 log2 fold change. As for “GGUCACGUCUCAAUCAACUCAUAGGAGGGGGGGAAAACCCCUUUACCCUCAACUUCAACAGCUCGCAGUCAAG”, the binding signal was determined as 0.451 ± 0.453 log2 fold change. For the sequence “GGUCACGUCUCAAUCAACUCCUUAGAGGGGGGGAAAACCCCUUUGCCCUCAACAUCAACAGCUCGCAGUCAAG”, the binding signal is 0.411 ± 0.394 log2 fold change. The figure for “GGUCACGUCUCAAUCAACUCCUUAGAGGGGGGGAAAACCCCUUUGCCCUCACCGUCAACAGCUCGCAGUCAAG” is 0.412 ± 0.444 log2 fold change; for “GGUCACGUCUCAAUCAACUCCUUAGAGGGGGGGAAAACCCCUUUGCCCUCGUUUUCAACAGCUCGCAGUCAAG” it is 0.342 ± 0.445 log2 fold change.

For “GGUCACGUCUCAAUCAACUCCUUAGAGGGGGGGAAAACCCCUUUGCCCUCCGUAUCAACAGCUCGCAGUCAAG”, the binding signal came to 0.307 ± 0.406 log2 fold change. The value for “GGUCACGUCUCAAUCAACUCUACGGCAGGAGUUUACUCCUGGAAUCUCAACAGCUCGCAGUCAAG” was 0.318 ± 0.232 log2 fold change; that for “GGUCACGUCUCAAUCAACUCAACAGAGGGGGGGAAAACCCCUUUACCCUCACCAUCAACAGCUCGCAGUCAAG” was 0.341 ± 0.391 log2 fold change.

Take “GGUCACGUCUCAAUCAACUCCACAGAGGGGGGGAAAACCCCUUUACCCUCCAUCUCAACAGCUCGCAGUCAAG”: the binding signal came to 0.416 ± 0.406 log2 fold change. The value for “GGUCACGUCUCAAUCAACUCUCUAGAGGGGGGGAAAACCCCUUUACCCUCACCAUCAACAGCUCGCAGUCAAG” was 0.354 ± 0.424 log2 fold change. As for “GGUCACGUCUCAAUCAACUCAAUAGAGGGGGGGAAAACCCCUUUACCCUCACCAUCAACAGCUCGCAGUCAAG”, the binding signal stood at 0.306 ± 0.41 log2 fold change. The figure for “GGUCACGUCUCAAUCAACUCAAAAGAGGGGGGGAAAACCCCUUUACCCUCACCAUCAACAGCUCGCAGUCAAG” is 0.563 ± 0.413 log2 fold change. The value for “GGUCACGUCUCAAUCAACUCCAAGGAGGGGGGGAAAACCCCUUUACCCUCAAUCUCAACAGCUCGCAGUCAAG” was 0.482 ± 0.442 log2 fold change; that for “GGUCACGUCUCAAUCAACUCCCUAGAGGGGGGGAAAACCCCUUUACCCUCAAUGUCAACAGCUCGCAGUCAAG” was 0.558 ± 0.455 log2 fold change. “GGUCACGUCUCAAUCAACUCCCUAGAGGGGGGGAAAACCCCUUUACCCUCACAAUCAACAGCUCGCAGUCAAG”: the binding signal came to 0.389 ± 0.428 log2 fold change.
